PLK1 PBD inh = blocks phosphopeptide binding to human PLK1 polo-box domain | P53350 | Plk1 PBD binding of FITC phosphopeptide, fluorescence polarization | Potency, µM, for inactives: max response, negative = inhibition, usual class: inhibitors | 360,000 compounds, 2.8% hits | AID 720504; note: series mostly up to about 57 µM; nearly all actives have a fitted effect of over 65% in size
VDR inhibitor = vitamin D3 receptor (human) inhibition; VDR-SRC2-3 peptide fluorescence polarization, 2 h; Potency, µM, without a hit: max response, negative = inhibition, actives largely listed as inhibitors; 400,000 compounds, 0.93% hits; AID 504847
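The screen uses fluorescence polarization to detect compounds that interfere with recruitment of the SRC2-3 coactivator peptide to VDR; plates are read after 2 h at room temperature.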
TDP1 cell CPT = DT40-hTDP1 cell growth loss with CPT; Potency, µM (doses to about 46.2 µM), without a hit: at the highest dose activity change, negative = growth inhibition, actives largely listed as inhibitors; chicken DT40 Tdp1-/-;hTDP1 cells + 20 nM CPT, ATP luminescence, 48 h; 420,000 compounds, 12% hits; note: nearly all actives have a fitted effect of over 55% in size
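Cell growth measured by CellTiter-Glo luminescence after a minimum 48 h, 37 C compound exposure with 20 nM CPT in Tdp1-knockout DT40 cells stably expressing hTDP1, seeded 400/well; qHTS titration format.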
TDP1 block = inhibitors of human tyrosyl-DNA phosphodiesterase TDP1 | recombinant TDP1, AlphaScreen DNA substrate cleavage | 350,000 compounds, 0.28% hits | Potency, µM (highest dose often 130 µM), for inactives: top-dose activity change, negative = inhibition, actives largely listed as inhibitors | Q9NUW8; note: nearly all actives have a fitted effect of over 40% in size
Target sequence (Q9NUW8 whole entry, looked up): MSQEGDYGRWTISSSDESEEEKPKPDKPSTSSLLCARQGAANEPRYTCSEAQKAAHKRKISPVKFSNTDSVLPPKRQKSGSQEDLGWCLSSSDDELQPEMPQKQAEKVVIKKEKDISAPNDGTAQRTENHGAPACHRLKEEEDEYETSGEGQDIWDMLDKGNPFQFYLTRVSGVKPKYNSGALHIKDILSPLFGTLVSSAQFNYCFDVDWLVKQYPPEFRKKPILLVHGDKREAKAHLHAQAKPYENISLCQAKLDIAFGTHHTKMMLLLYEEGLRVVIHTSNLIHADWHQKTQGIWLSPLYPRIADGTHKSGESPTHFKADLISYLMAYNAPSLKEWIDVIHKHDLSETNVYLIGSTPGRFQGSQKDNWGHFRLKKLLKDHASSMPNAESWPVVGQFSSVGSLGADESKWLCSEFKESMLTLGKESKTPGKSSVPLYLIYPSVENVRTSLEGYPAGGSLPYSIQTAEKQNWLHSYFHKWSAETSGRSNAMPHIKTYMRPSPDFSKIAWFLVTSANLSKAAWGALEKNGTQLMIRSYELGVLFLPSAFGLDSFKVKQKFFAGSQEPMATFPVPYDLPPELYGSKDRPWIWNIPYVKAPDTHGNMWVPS
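AlphaScreen read-out: signal falls as enzyme removes the 3' tyrosine-FITC from a 5'-biotinylated DNA oligo (15 nM, 5 min, RT). Enzyme was E. coli-made recombinant Tdp1 at 1 nM, exposed to compound for 15 min beforehand; beads 10 ug/ml, 10 min.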
DT40 TDP1 no CPT = qHTS for Inhibitors of human tyrosyl-DNA phosphodiesterase 1 (TDP1): qHTS in cells in absence of CPT; DT40 Tdp1-/- hTDP1 cells, no CPT, ATP luminescence, 48 h; Potency, µM (highest dose often 46.2 µM), for the others: top-dose activity change, negative = growth inhibition, usual class: inhibitors; 420,000 compounds, 15% hits; AID 686978, 2013; note: nearly all actives have a fitted effect of over 55% in size
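Compound effects on proliferation are scored in DT40 Tdp1-/-;hTDP1 cells in the absence of CPT. ATP levels (CellTiter-Glo luminescence) are recorded after a ≥48 hr, 37 °C incubation.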
KAT2A inh = GCN5L2 (KAT2A) acetyltransferase inhibition; Q92830; GCN5L2 HAT assay, ThioGlo1 CoA-SH fluorescence; Potency, µM (highest dose often 58.9 µM), for inactives: at the highest dose activity change, negative = inhibition, most hits filed as inhibitors; 390,000 compounds, 0.21% hits
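Compounds, pin-transferred from DMSO stocks, meet 20nM GCN5L2 for 15 min before the reaction begins with H3(1-25) peptide (75uM) and acetyl-CoA (70uM). Thiol-reactive ThioGlo1 reports CoA release over 20 min at room temperature.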
Active calls of the source: *; ? = inconclusive; . = no result given; [ ] = remark or other dose. Rows were chosen to be rich in hits. Some 18% of all compounds tested hit in one or more screens of this group. Calls come from the whole dose curve; as a rule, active = well fitted curve in the direction sought with a large enough effect; inconclusive = small, poorly fitted or top-dose-only effect, or another doubt; inactive = no such curve, though single readings can be large; an effect the other way counts as inactive or inconclusive. % is set by controls: 0 for no effect and ±100 for the full control effect; potency is the fitted concentration of half-maximal effect.

SMILES	PLK1 PBD inh	VDR inhibitor	TDP1 cell CPT	TDP1 block	DT40 TDP1 no CPT	KAT2A inh
COc1ccc(F)cc1-c1cc(NC=O)c2ncc(-c3cccc(C(F)(F)F)c3)n2c1	1.2%	.	5.17µM*	.	4.61µM*	.
O=c1c(N2CCN(c3cccc(Cl)c3)CC2)csc2ccc(Cl)cc12	.	1.8%	?	7.7%	?	-1.0%
Cc1ccc(CNC(=O)COC(=O)c2cc3c(s2)CCC(C)C3)cc1 (configuration not stated)	-0.2%	-8.4%	20.6µM*	0.0%	?	-2.8%
CCC(=O)Nc1cccc(C(=O)/C=C/c2cccs2)c1	-5.5%	-24.7%	?	2.4%	20.6µM*	-2.8%
CCCCCN(C(=O)CCC(=O)OCCOc1ccc(OCC)cc1)c1c(N)n(CCCC)c(=O)[nH]c1=O	-4.9%	6.5%	?	.	-23.8%	2.3%
Cc1cccc(N2CCN(C(=O)c3cc4c(=O)n(C)c5ccccc5c4n3C)CC2C)c1 (configuration not stated)	2.2%	-20.2%	18.4µM*	10.8%	9.2µM*	-9.0%
O=C(CN1C(=O)NC2(CCCC2)C1=O)OCCOc1ccc(Br)cc1	0.6%	-19.6%	14.6µM*	-1.1%	18.4µM*	-10.0%
COCCN(C(=O)c1ccc(C)o1)c1c(N)n(CC(C)C)c(=O)[nH]c1=O	-7.4%	-15.3%	8.7%	0.8%	-17.7%	-7.0%
CCOC(=O)c1cccc(NC(=O)c2cc3c(=O)n(C)c4ccccc4c3n2C)c1	.	-5.2%	?	5.8%	20.6µM*	1.3%
COc1ccc(NC(=O)c2ccc(S(=O)(=O)N3CCCCC3)cc2)cc1OC	-11.8%	25.4%	?	0.3%	?	-2.6%
Cn1c(-c2ccccc2)c(O)c(=O)c2ccccc21	.	.	.	5.8%[21 µM]	.	.
C=CCn1c(SCC(=O)NCc2ccco2)nc2ccccc2c1=O	-4.9%	-6.1%	-2.1%	0.0%	-25.9%	-5.7%
CCCCNc1ncnc2[nH]ncc12	-11.5%	-4.5%	?	.	-21.6%	.
CC(C)Oc1cc(F)ccc1-c1cc(C(=O)NCc2cccnc2)[nH]n1	-0.6%	.	6.9%	.	?	.
O=C(NCCN1CCC(n2c(=O)[nH]c3ccccc32)CC1)c1ccc(F)cc1Cl	-8.8%	.	?	.	?	.
CCOC(=O)CSc1nc2c(sc(=S)n2-c2ccccc2OC)c(=O)n1-c1ccccc1OC	2.5%	-9.4%	-23.9%	.	?	-9.0%
Cc1ccc(CNc2ncnc3c2c(-c2ccccc2)cn3-c2ccccc2)cc1	.	17.4%	?	5.4%	-88.2%	5.3%
Cc1snc(SCC(=O)c2ccc(Cl)cc2)c1C#N	21.2µM*	-25.3%	-15.2%	8.5%	?	-1.0%
COc1ccc(-c2ccc(CN3C(C)C(=O)N(Cc4cn(CCC5OCCCO5)nn4)CCS3(=O)=O)cc2)cc1 (configuration not stated)	0.6%	.	16.4µM*	.	18.4µM*	.
Cc1nnc(NC(=O)CSc2ccccc2N)s1	-21.6%	-14.8%	-0.5%	5.1%	8.3%	2.3%
O=C(Nc1nc(-c2ccc([N+](=O)[O-])cc2)cs1)c1c(F)cccc1F	-25.9%	13.1%	-2.9%	0.6%	4.61µM*	-6.0%
Cc1sc2nc(-c3ccncc3)[nH]c(=O)c2c1-c1ccccc1	.	.	.	2.6%	.	-0.4%
CCc1cccc(C)c1NC(=O)C1CCN(S(=O)(=O)c2c(C)noc2/C=C/c2c(C)cc(C)cc2C)CC1	.	7.0%	?	6.5%	10.3µM*	3.9%
COc1ccc(-c2cn3c(n2)sc2cc(C(=O)Nc4cccc(SC)c4)ccc23)cc1	.	8.6%	5.17µM*	1.3%	6.51µM*	-13.8%
C=CCn1c(SCCN)nnc1-c1cccc(S(=O)(=O)N2CCOCC2)c1	-3.8%	-23.0%	-27.5%	.	?	.
SMILES	PLK1 PBD inh	VDR inhibitor	TDP1 cell CPT	TDP1 block	DT40 TDP1 no CPT	KAT2A inh
O=C(CNc1cccc([N+](=O)[O-])c1)N/N=C/c1ccc([N+](=O)[O-])o1	-8.8%	-5.4%	2.91µM*	5.4%	2.59µM*	2.8%
O=C(COC(=O)c1cc(Cl)ccc1O)Nc1cc(C(F)(F)F)ccc1N1CCOCC1	5.2%	12.2%	-18.3%	-2.2%	-27.7%	-7.6%
Cc1nc(N2CCN(C(=O)c3ccc(Cl)cc3)CC2)c(C#N)c2c1COC(C)(C)C2	-4.6%	3.6%	29.1µM*	3.2%	?	3.1%
COc1ccccc1C(NC(C)=O)c1cc(Cl)c2cccnc2c1O (configuration not stated)	-1.4%	-4.0%	1.64µM*	.	2.31µM*	-2.6%
N#Cc1c(Cl)nsc1NN	29.9µM*	-4.4%	?	8.9%	?	3.1%
Fc1ccccc1Nc1n[nH]c(=S)s1	29.9µM*	-17.5%	2.1%	10.3%	-8.4%	17.8µM*
O=C(NCc1ccccc1)c1ccc(S(=O)(=O)N2CCCc3ccccc32)cc1	-6.6%	1.9%	-27.5%	3.1%	1.6%	-2.5%
CCC(CC)C(=O)c1c[nH]c(C(=O)NCc2ccccn2)c1	1.4%	17.6%	6.5%	5.9%	-15.8%	-7.9%
COc1ccccc1C(=O)NNC(=O)c1ccc(NC(=O)CC(C)C)cc1	0.7%	-19.1%	-4.3%	.	-3.0%	-1.4%
COCCN(C(=O)CCSc1ccc(F)cc1)c1c(N)n(Cc2ccccc2)c(=O)[nH]c1=O	-1.6%	-12.0%	-0.9%	0.9%	-26.7%	1.4%
C[C@H]1CN([C@@H](C)CO)C(=O)c2cccc(NC(=O)Nc3ccc(C(F)(F)F)cc3)c2O[C@@H]1CN(C)S(=O)(=O)c1ccc(Cl)cc1	0.3%	-2.3%	7.31µM*	2.9%	8.2µM*	-21.7%
C[C@@H](C(=O)Nc1ccc2ccccc2c1)[C@@H]1C[C@@]1(C)[C@@H](NC(=O)OCc1ccccc1)c1ccccc1	-7.0%	3.4%	?	3.9%	16.4µM*	-7.8%
Cc1ccc(-n2nc3c(N4CCC(C(=O)NCCC(C)C)CC4)nnc(C)c3c2C)cc1	.	5.5%	16.4µM*	5.6%	?	-5.4%
CC1(c2ccc([N+](=O)[O-])cc2)NC(=O)N(CC(=O)Nc2ccc(N3CCCCC3)cc2)C1=O (configuration not stated)	-7.2%	-23.3%	?	.	18.4µM*	-0.8%
CC1CN(C(NC(=O)c2ccccc2)C(Cl)(Cl)Cl)CC(C)O1 (configuration not stated)	-0.3%	8.4%	1.3%	1.2%	3.3%	-13.6%
COCCNC(=O)c1cc(Sc2ccc(F)cc2F)nc2ccccc12	.	6.8%	-29.2%	2.6%	-19.8%	-4.7%
COc1ccc(C2=Nc3ccccc3N(C(=O)c3ccc4ncccc4c3)C2C(=O)NC2CCCC2)cc1 (configuration not stated)	-3.9%	.	8.2µM*	.	9.2µM*	.

Screens as filed in PubChem.
